According to PubChem BioAssay AID1159580 (chemical genetic matrix, 2015):
Hit rate of the full screen: of about 5,500 compounds, about 2,000 (36%) were called active. Roughly 18% stayed inconclusive and do not appear here. Cut-off read from the data, not from the text of the source: active = normalized growth mostly below about 0.91 (no sharp cut-off); inconclusive = no clear call, values can overlap the other calls; inactive = mostly above about 0.92. The list shows a part of the results.

Test: chemical genetic growth profiling, strain panel (AID 1159580);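 note: tested at 20 µM; growth read once vehicle control cultures reached saturation at 30 °C; 1 = growth at the plate median or of vehicle wells; lower values mean less growth of the strain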
Conditions: growth OD

Measured: normalized growth

CS(=O)(=O)c1ccc([C@@H](O)[C@@H](CO)NC(=O)C(Cl)Cl)cc1
inactive: S. cerevisiae deletion strains, locus YKL009W, strain mrt4, stronger effect = lower value 0.977 | S. cerevisiae deletion strains, locus YKL068W, stronger effect = lower value 0.978 | S. cerevisiae deletion strains, locus YKL085W, strain MDH1 (second series), stronger effect = lower value 0.988 | S. cerevisiae deletion strains, locus YKL085W, strain MDH1, stronger effect = lower value 0.988 | S. cerevisiae deletion strains, locus YKL160W, strain elf1, stronger effect = lower value 1.02 | S. cerevisiae deletion strains, locus YKL190W, strain CNB1, stronger effect = lower value 0.991 | S. cerevisiae deletion strains, locus YKR001C, strain vps1, stronger effect = lower value 0.99 | S. cerevisiae deletion strains, locus YKR026C, strain gcn3, stronger effect = lower value 1.03 | S. cerevisiae deletion strains, locus YKR091W, strain srl3, stronger effect = lower value 1.01 | S. cerevisiae deletion strains, locus YLL001W, strain dnm1, stronger effect = lower value 1 | S. cerevisiae deletion strains, locus YLL026W, stronger effect = lower value 1.02 | S. cerevisiae deletion strains, locus YLL041C, strain sdh2, stronger effect = lower value 1.02 | S. cerevisiae deletion strains, locus YLR027C, strain aat2, stronger effect = lower value 1.01 | S. cerevisiae deletion strains, locus YLR039C, strain RIC1, stronger effect = lower value 0.947 | S. cerevisiae deletion strains, locus YLR058C, strain SHM2, stronger effect = lower value 0.965 | S. cerevisiae deletion strains, locus YLR102C, strain apc9, stronger effect = lower value 0.978 | S. cerevisiae deletion strains, locus YLR113W, strain HOG1, stronger effect = lower value 0.998 | S. cerevisiae deletion strains, locus YLR221C, strain rsa3, stronger effect = lower value 1.01 | S. cerevisiae deletion strains, locus YLR258W, strain gsy2, stronger effect = lower value 1.02 | S. cerevisiae deletion strains, locus YLR262C, strain YPT6 (second series), stronger effect = lower value 1.03 | S. cerevisiae deletion strains, locus YLR262C, strain YPT6, stronger effect = lower value 0.849 | S. cerevisiae deletion strains, locus YLR268W, strain sec22, stronger effect = lower value 0.983 | S. cerevisiae deletion strains, locus YLR320W, strain mms22, stronger effect = lower value 0.991 | S. cerevisiae deletion strains, locus YLR330W, strain CHS5, stronger effect = lower value 0.982 | S. cerevisiae deletion strains, locus YLR342W, strain FKS1 (second series), stronger effect = lower value 1.01 | S. cerevisiae deletion strains, locus YLR342W, strain FKS1, stronger effect = lower value 1.01 | S. cerevisiae deletion strains, locus YLR357W, strain rsc2, stronger effect = lower value 1 | S. cerevisiae deletion strains, locus YLR370C, strain arc18, stronger effect = lower value 1.03 | S. cerevisiae deletion strains, locus YLR371W, strain rom2, stronger effect = lower value 0.993 | S. cerevisiae deletion strains, locus YLR384C, strain iki3, stronger effect = lower value 1.02 | S. cerevisiae deletion strains, locus YLR418C, strain cdc73, stronger effect = lower value 0.98 | S. cerevisiae deletion strains, locus YML016C, strain PPZ1, stronger effect = lower value 0.981 | S. cerevisiae deletion strains, locus YML032C, strain rad52, stronger effect = lower value 1 | S. cerevisiae deletion strains, locus YML120C, strain ndi1, stronger effect = lower value 1.05 | S. cerevisiae deletion strains, locus YML124C, strain tub3, stronger effect = lower value 0.993 | S. cerevisiae deletion strains, locus YMR058W, strain fet3, stronger effect = lower value 1.03 | S. cerevisiae deletion strains, locus YMR078C, strain ctf18, stronger effect = lower value 0.975 | S. cerevisiae deletion strains, locus YMR125W, strain sto1, stronger effect = lower value 1.04 | S. cerevisiae deletion strains, locus YMR129W, stronger effect = lower value 1.02 | S. cerevisiae deletion strains, locus YMR205C, strain PFK2, stronger effect = lower value 1.01 | S. cerevisiae deletion strains, locus YMR223W, strain ubp8, stronger effect = lower value 1.02 | S. cerevisiae deletion strains, locus YMR231W, strain pep5, stronger effect = lower value 1.03 | S. cerevisiae deletion strains, locus YMR263W, strain SAP30, stronger effect = lower value 0.984 | S. cerevisiae deletion strains, locus YMR307W, strain GAS1, stronger effect = lower value 1.06 | S. cerevisiae deletion strains, locus YNL067W, strain RPL9B, stronger effect = lower value 0.973 | S. cerevisiae deletion strains, locus YNL071W, strain lat1, stronger effect = lower value 1.03 | S. cerevisiae deletion strains, locus YNL128W, strain TEP1, stronger effect = lower value 0.975 | S. cerevisiae deletion strains, locus YNL153C, strain GIM3, stronger effect = lower value 0.981 | S. cerevisiae deletion strains, locus YNL183C, strain NPR1, stronger effect = lower value 0.959 | S. cerevisiae deletion strains, locus YNL209W, strain ssb2, stronger effect = lower value 1.04 | S. cerevisiae deletion strains, locus YNL233W, strain BNI4, stronger effect = lower value 0.99 | S. cerevisiae deletion strains, locus YNL248C, strain rpa49, stronger effect = lower value 1.07 | S. cerevisiae deletion strains, locus YNL250W, strain rad50, stronger effect = lower value 0.981 | S. cerevisiae deletion strains, locus YNL271C, strain bni1, stronger effect = lower value 0.995 | S. cerevisiae deletion strains, locus YNL298W, strain CLA4, stronger effect = lower value 0.988 | S. cerevisiae deletion strains, locus YNL307C, strain MCK1, stronger effect = lower value 0.985 | S. cerevisiae deletion strains, locus YNL322C, strain KRE1 (second series), stronger effect = lower value 1.02 | S. cerevisiae deletion strains, locus YNL322C, strain KRE1, stronger effect = lower value 0.983 | S. cerevisiae deletion strains, locus YNR049C, strain mso1, stronger effect = lower value 1 | S. cerevisiae deletion strains, locus YNR052C, strain pop2, stronger effect = lower value 0.993 | S. cerevisiae deletion strains, locus YOL006C, strain TOP1, stronger effect = lower value 0.889 | S. cerevisiae deletion strains, locus YOL012C, strain htz1 1.83 | S. cerevisiae deletion strains, locus YOL147C, strain pex11, stronger effect = lower value 0.99 | S. cerevisiae deletion strains, locus YOR001W, strain rrp6, stronger effect = lower value 1.03 | S. cerevisiae deletion strains, locus YOR061W, strain CKA2, stronger effect = lower value 0.944 | S. cerevisiae deletion strains, locus YOR069W, strain VPS5, stronger effect = lower value 0.991 | S. cerevisiae deletion strains, locus YOR070C, strain gyp1, stronger effect = lower value 1.03 | S. cerevisiae deletion strains, locus YOR080W, strain dia2, stronger effect = lower value 1.02 | S. cerevisiae deletion strains, locus YOR083W, strain WHI5, stronger effect = lower value 0.98 | S. cerevisiae deletion strains, locus YOR106W, strain vam3, stronger effect = lower value 1.05 | S. cerevisiae deletion strains, locus YOR136W, strain idh2, stronger effect = lower value 0.992 | S. cerevisiae deletion strains, locus YOR144C, strain elg1, stronger effect = lower value 0.983 | S. cerevisiae deletion strains, locus YOR184W, strain ser1, stronger effect = lower value 1.03 | S. cerevisiae deletion strains, locus YOR231W, strain MKK1, stronger effect = lower value 0.967 | S. cerevisiae deletion strains, locus YOR265W, strain rbl2, stronger effect = lower value 1.03 | S. cerevisiae deletion strains, locus YOR270C, strain vph1, stronger effect = lower value 1.12 | S. cerevisiae deletion strains, locus YOR290C, strain snf2, stronger effect = lower value 1.04 | S. cerevisiae deletion strains, locus YOR316C, strain cot1, stronger effect = lower value 0.975 | S. cerevisiae deletion strains, locus YPL051W, strain arl3, stronger effect = lower value 1.02 | S. cerevisiae deletion strains, locus YPL055C, strain LGE1, stronger effect = lower value 0.984 | S. cerevisiae deletion strains, locus YPL078C, strain atp4, stronger effect = lower value 1.04 | S. cerevisiae deletion strains, locus YPL106C, strain sse1, stronger effect = lower value 1.01 | S. cerevisiae deletion strains, locus YPL240C, strain hsp82, stronger effect = lower value 1.02 | S. cerevisiae deletion strains, locus YPL241C, strain CIN2, stronger effect = lower value 0.968 | S. cerevisiae deletion strains, locus YPL256C, strain CLN2, stronger effect = lower value 0.995 | S. cerevisiae deletion strains, locus YPR119W, strain clb2, stronger effect = lower value 1 | S. cerevisiae deletion strains, locus YPR141C, strain kar3, stronger effect = lower value 0.971 | S. cerevisiae deletion strains, locus YPR163C, strain tif3, stronger effect = lower value 1 | S. cerevisiae deletion strains, locus YPR167C, strain met16, stronger effect = lower value 0.975 | S. cerevisiae deletion strains, strain wtn01, stronger effect = lower value 0.984 | S. cerevisiae strains, strain wild type, stronger effect = lower value 0.963
